The record followed here is PubChem BioAssay AID2570 (National Center for Advancing Translational Sciences (NCATS), 2010).

Inconclusive results are not listed. A number with no mark means an inactive call. Calls come from the whole dose curve; as a rule, active = well fitted curve in the direction sought with a large enough effect; inconclusive = small, poorly fitted or top-dose-only effect, or another doubt; inactive = no such curve, though single readings can be large or run the other way.

This experiment deals with Vasopressin V1b receptor (Homo sapiens) (UniProt P47901). Briefly: Counterscreen Concentration-Response Assay for Antagonists of the Neuropeptide S Receptor: Vasopressin Receptor Calcium Signal Transduction. To be noted: CHO-AVPR1B, vasopressin-stimulated calcium fluorescence, FDSS. From the text: NIH Chemical Genomics Center [NCGC] NIH Molecular Libraries Probe Production centers Network [MLPCN] MLPCN Grant: X01-DA026210-01 Assay Submitter (PI): Heilig, Markus Alexander NCGC Assay Overview: Neuropeptide S receptor (NPSR), previously known as GPR154, is a recently de-orphanized G protein coupled receptor. Its endogenous ligand is the 20 amino acids peptide Neuropeptide S (NPS). […] NPS and its receptor are found in various tissues. Specifically they are highly expressed in brain areas that have been implicated in modulation of arousal, stress and anxiety. Central administration of NPS in mice produces an unusual profile of activity by inducing wakefulness and arousal, while at the same time suppressing anxiety. Therefore, NPSR may represent a novel drug target for the treatment of sleep and anxiety disorders. To identify NPSR antagonists, we developed a cell-based assay with transfected NPS receptor. NPS can stimulate the production of cAMP as well as release intracellular calcium in Chinese hamster ovary cells stably expressing NPS receptor. This change in intracellular calcium can be detected using a calcium indicator dye on a calcium imaging plate reader system (FDSS). To validate the specific action of compounds on the NPS receptor, a counterscreen was developed that tests compounds' antagonism of AVPR1B vasopressin receptor stimulation by vasopressin. […] shares 27% identity with the NPS receptor.
Chain of Vasopressin V1b receptor (Homo sapiens) (P47901 whole entry, looked up): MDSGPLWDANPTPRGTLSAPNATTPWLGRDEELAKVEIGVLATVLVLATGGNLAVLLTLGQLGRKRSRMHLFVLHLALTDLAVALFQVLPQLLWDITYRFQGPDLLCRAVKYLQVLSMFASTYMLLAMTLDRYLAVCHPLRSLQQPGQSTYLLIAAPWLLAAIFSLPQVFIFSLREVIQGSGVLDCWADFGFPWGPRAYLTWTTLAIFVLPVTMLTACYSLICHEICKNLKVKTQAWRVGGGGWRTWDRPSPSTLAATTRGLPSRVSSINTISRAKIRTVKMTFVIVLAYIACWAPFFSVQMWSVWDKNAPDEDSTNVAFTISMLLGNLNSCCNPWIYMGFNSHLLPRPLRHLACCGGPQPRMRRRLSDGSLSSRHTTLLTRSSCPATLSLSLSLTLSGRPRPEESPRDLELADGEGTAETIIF
NCGC Assay Protocol Summary: A Chinese hamster ovary (CHO) cell line stably expressing human vasopressin receptor (AVPR1B) was maintained in F-12 Kaighn's media (Invitrogen, Carlsbad, CA, 21127) supplemented with 10 % FBS, 100 units/ml penicillin, 100 ug/ml streptomycin and 250 ug/ml geneticin at 37C, 5% CO2 in a humidified atmosphere. Before the assay, aliquots of cells were frozen and stored at -135C. The assay was performed on a FDSS-7000 kinetic plate reader in 1536-well format. The maximums of kinetic fluorescence responses were converted into text files using the instrument's software data export utility. Data for antagonist response were normalized to the controls for basal activity (DMSO only) and 100% inhibition (no signal). AC50 values were determined from concentration-response data modeled with the standard Hill equation. CHO-V1B 1536-well FDSS assay protocol: (1) Frozen CHO-V1B cells were thaw, washed once with fresh media and resuspended in F-12 Kaighn's media supplemented with 10 % FBS, 100 units/ml penicillin and 100 ug/ml streptomycin. Cells were plated at 3 ul/well (1200 cells) to black, clear-bottom, tissue-culture treated 1536-well plates, and then cultured at 37C, 5 % CO2 for 16 to 30 hours. (2) Add 3 ul of calcium dye (from High Performance PBX Calcium Assay Kit, BD Biosciences). The calcium dye was prepared according to the manufactory's instruction. (3) Incubation at 37C, 5 % CO2 for 60 min. (4) Add 23 nl/well of compound in DMSO solution. The final titration for each compound was between 0.6 nM and 46 uM. (5) Load plates to FDSS-7000. The following steps were performed on FDSS-7000. (6) Record fluorescent background (Ex 480 nm, Em 520-560 nm) for 10 s. (7) Add 2 ul of stimulation reagent (1X HBSS buffer, 0.1% BSA, 60 nM vasopressin). Record antagonist response (Ex 480 nm, Em 520-560 nm) for 180 s. Keywords: MLSMR, MLPCN, NIH Roadmap, qHTS, NCGC, NPS, Neuropeptide S Antagonists
Regarding `COc1cccc(C2c3c(ncn(-c4ccccc4Br)c3=N)Oc3ccc4ccccc4c32)c1` (stereo not given), the max response was 18.9%.

For `COc1cccc(C2c3c(ncn(-c4ccncc4)c3=N)Oc3ccc4ccccc4c32)c1` (stereo not given), the max response was 23.2%.

In the case of `COc1ccc(C2c3c(nc(CCc4ccccc4)[nH]c3=O)Oc3ccc4ccccc4c32)cc1OC` (stereo not given), the max response is 1.09%.

In the case of `O=C(c1ccccc1)N(C(=O)c1ccccc1)c1ncnc2c1C(c1ccccc1)c1c(ccc3ccccc13)O2` (stereo not given), the max response is 12.9%.

With `COc1cccc(C2c3c(ncn(-c4cccnc4)c3=N)Oc3ccc4ccccc4c32)c1` (stereo not given), the max response is -4.29%.

Take `CCOC(=O)c1ccc(-n2cnc3c(c2=N)C(c2cccc(OC)c2)c2c(ccc4ccccc24)O3)cc1` (stereo not given): the max response is 17.2%.

Consider `N=c1c2c(ncn1-c1ccccc1)Oc1ccc3ccccc3c1C2c1ccc2c(c1)CCO2` (stereo not given), for which the max response is -13.6%.

Take `COc1cccc(C2c3c(ncn(-c4ccc(Br)cc4)c3=N)Oc3ccc4ccccc4c32)c1` (stereo not given): the max response was 0.304%.

`N=c1c2c(ncn1CCN1CCOCC1)Oc1ccc3ccccc3c1C2c1ccccc1` (stereo not given): the max response was 25.9%.

Turning to `COc1cccc(C2c3c(ncn(-c4ccccc4OC)c3=N)Oc3ccc4ccccc4c32)c1` (stereo not given), the max response is -19.5%.

On to `COc1cccc(C2c3c(ncn(-c4ccc(C(C)(C)C)cc4)c3=N)Oc3ccc4ccccc4c32)c1` (stereo not given), for which the max response was 17.5%.

With `COc1ccc(C2c3c(ncn(Cc4ccccc4)c3=N)Oc3ccc4ccccc4c32)cc1OC` (stereo not given), the max response is -10.2%.

Consider `COc1cccc(C2c3c(ncn(-c4cccc(OC)c4)c3=N)Oc3ccc4ccccc4c32)c1` (stereo not given), for which the max response was -13.6%.

Take `COc1ccc(C2c3c(N)nc(Cc4ccccc4)nc3Oc3ccc4ccccc4c32)cc1OC` (stereo not given): the max response is -15.7%.

In the case of `Cc1c(P(=S)(c2ccccc2)c2ccccc2)c2ccccc2n1Cc1ccccc1`, the max response was 0.753%.

In the case of `CCOC(=O)CCC(=O)Nc1ncnc2c1C(c1ccccc1)c1c(ccc3ccccc13)O2` (stereo not given), the max response was -0.278%.

Consider `COc1ccc(C2c3c(n(CCCc4ccccc4)cnc3=N)Oc3ccc4ccccc4c32)cc1OC` (stereo not given), for which the max response was -23.2%.

On to `COc1cccc(C2c3c(ncn(-c4ccc(-c5ccccc5)cc4)c3=N)Oc3ccc4ccccc4c32)c1` (stereo not given), for which the max response is -10.6%.

As to `COc1ccc(C2c3c(n(Cc4ccccc4)cnc3=N)Oc3ccc4ccccc4c32)cc1OC` (stereo not given), the max response was -20.3%.

Regarding `COc1ccc(C2c3c(nc(C)[nH]c3=O)Oc3ccc4ccccc4c32)cc1OC` (stereo not given), the max response was -25.8%.

On to `COc1cccc(C2c3c(ncn(-c4ccc(F)cc4)c3=N)Oc3ccc4ccccc4c32)c1` (stereo not given), for which the max response was -36.5%.

Regarding `O=C(CCc1ccccc1)Nc1ncnc2c1C(c1ccccc1)c1c(ccc3ccccc13)O2` (stereo not given), the max response is -23%.

With `COc1cccc(C2c3c(ncn(Cc4cccs4)c3=N)Oc3ccc4ccccc4c32)c1` (stereo not given), the max response was 22.2%.

As to `COc1cccc(C2c3c(ncn(-c4ccc(NC(C)=O)cc4)c3=N)Oc3ccc4ccccc4c32)c1` (stereo not given), the max response is -34.2%.

As to `CCC(C)(CCN1CCOCC1)N(Cc1cc2ccccc2n(C)c1=O)C(=O)C1CCCCC1` (stereo not given), the max response is -9.76%.

`O=C(Cc1ccccc1)Nc1ncnc2c1C(c1ccccc1)c1c(ccc3ccccc13)O2` (stereo not given): the max response is 7.19%.

Turning to `COc1cccc(C2c3c(ncn(-c4ccc(C#N)cc4)c3=N)Oc3ccc4ccccc4c32)c1` (stereo not given), the max response was -46.5%.

Regarding `Cc1c(P(=S)(c2ccccc2)c2ccccc2)[n+]2ccccc2n1CCCc1ccccc1`, the max response was -9.72%.

In the case of `COc1cccc(C2c3c(ncn(-c4cccc(Br)c4)c3=N)Oc3ccc4ccccc4c32)c1` (stereo not given), the max response is -12.3%.

Regarding `CCOC(=O)CCCC(=O)Nc1ncnc2c1C(c1ccccc1)c1c(ccc3ccccc13)O2` (stereo not given), the max response is -39.8%.

On to `COc1cccc(C2c3c(ncn(-c4ccccc4Cl)c3=N)Oc3ccc4ccccc4c32)c1` (stereo not given), for which the max response was 1.44%.

As for `COc1ccc(C2c3c(ncn(CCN4CCOCC4)c3=N)Oc3ccc4ccccc4c32)cc1` (stereo not given), the max response was -23.1%.

As for `COc1ccc(C2c3c(N)nc(CCc4ccccc4)nc3Oc3ccc4ccccc4c32)cc1OC` (stereo not given), the max response is -20.6%.

For the compound `COc1ccc(C2c3c(n(CCc4ccccc4)cnc3=N)Oc3ccc4ccccc4c32)cc1OC` (stereo not given), the max response was -53.4%.

As for `COc1cccc(C2c3c(ncn(-c4ccccc4)c3=N)Oc3ccc4ccccc4c32)c1` (stereo not given), the max response was -8.43%.

Regarding `COc1ccc(C2c3c(ncn(CCN4CCOCC4)c3=N)Oc3ccc4ccccc4c32)cc1OC` (stereo not given), the max response was -15.6%.

For `COc1cccc(C2c3c(ncn(-c4ccccc4C(C)(C)C)c3=N)Oc3ccc4ccccc4c32)c1` (stereo not given), the max response was 9.94%.

Turning to `COc1cccc(C2c3c(ncn(CCN4CCOCC4)c3=N)Oc3ccc4ccccc4c32)c1` (stereo not given), the max response is -2.37%.

In the case of `COc1ccc(C2c3ccccc3Oc3ncn(CCN4CCOCC4)c(=N)c32)cc1OC` (stereo not given), the max response is 20.8%.

Turning to `COc1cccc(C2c3c(ncn(-c4ccccn4)c3=N)Oc3ccc4ccccc4c32)c1` (stereo not given), the max response is 29.6%.
